Structures are written as SMILES.

In the experiment the target is Hexose transporter 1 (Plasmodium falciparum) (UniProt O97467). Kind of experiment: ST_JUDE_LEISH: Cytotoxicity at 2uM final concentration against transgenic Leishmania Mexicana promastigotes LmPfHT that are glucose transport deficient and complemented with the Plasmodium falciparum hexose transporter. Activity is measured by DNA content using SYBR green in vitro. It counts as functional.
What is called inhibition is the change of the read-out against control, counted positive when it falls. On to `OC(CNCc1ccccc1OCc1ccccc1)c1cccc(Br)c1` (stereo not given), for which the inhibition came to 4.13%.

As to `Cc1cccc2nc(-c3cccc(-c4ccc(NC(=O)NCc5ccccc5)cc4)c3)[nH]c12`, the inhibition was 2.74%.

For the compound `Cc1ccccc1CNc1ccc2nc(N)nc(N)c2c1`, the inhibition turned out to be 2.12%.

With `Cc1ccc(S(=O)(=O)n2nccc2-c2c(-c3ccc(Cl)cc3)noc2C)cc1`, the inhibition is 3.35%.

For `Brc1cccc(Nc2nccc(Nc3ccc(Oc4ccccc4)cc3)n2)c1`, the inhibition stood at 5.97%.

As to `CC1(C)NC(N)=NC(=N)N1OCCCOc1cc(Cl)ccc1Cl`, the inhibition turned out to be 13.5%.

As to `O=C(NCc1ccc(F)cc1)c1ccc(N2CCN(c3ccncc3)CC2)cn1`, the inhibition is -0.85%.

On to `CCCNCc1ccc(-c2ccc(CN(CC3CCCO3)C(=O)COc3ccccc3Cl)cc2)nc1` (stereo not given), for which the inhibition amounted to 4.73%.

Consider `Cc1nc(Nc2ccc(F)cc2)nc(N2CCc3ccccc3C2C)c1CO` (stereo not given), for which the inhibition was 7.38%.

On to `N#Cc1cccc(CN2CCCN(Cc3cccc(C(=O)Nc4ccc(Cl)cc4)c3)CC2)c1`, for which the inhibition was 0.19%.

On to `Cc1[nH]c(C)c([N+](=O)[O-])c(=O)c1-c1ccc(Oc2ccc(OC(F)(F)F)cc2)cc1`, for which the inhibition came to 1.27%.

In the case of `COc1ccc(NC(=O)Nc2ccc(C)c(-c3ccc(C(=O)Nc4ccncc4)cc3)c2)cc1`, the inhibition came to 1.45%.

Consider `COc1ccc(NC(=O)Nc2ccc(Nc3nc(C)cc(N4CCCC4)n3)cc2)cc1`, for which the inhibition stood at 3.69%.

With `COc1ccc(CNCC(C)(C)c2nc(-c3ccc(Cl)c(O)c3)c(-c3ccncc3)[nH]2)cc1`, the inhibition was found to be 0.9%.

On to `O=C(Cc1ccc(NC(=O)c2ccc(O)c(-c3ccc(Cl)c(Cl)c3)c2)cc1)NCCN1CCCCC1`, for which the inhibition was -0.35%.

For `COc1cc(C(=O)Nc2ccc3nc(N4CCN(C)CC4)cc(C)c3c2)cc(OC)c1OC`, the inhibition was 0.31%.

`Cc1cccc2nc(-c3cccc(-c4ccc(NC(=O)c5ccc(=O)[nH]n5)cc4)c3)[nH]c12`: the inhibition stood at 3.2%.

Consider `CN1CCCC(CN2CCN(Cc3ccc(-c4cccc(-c5nc6ccccc6[nH]5)c4)cc3)CC2)C1` (stereo not given), for which the inhibition worked out at 2.47%.

Take `CCOC(=O)c1ccc(NC(=O)N(Cc2ccc(-c3ccc(CN4CCNCC4)cc3)cc2)Cc2cccnc2)cc1`: the inhibition is 2.09%.

For `COc1ccc(S(=O)(=O)N(c2cc(Br)cc3c2OCC3)S(=O)(=O)c2ccc(OC)c(N3CCN(C)CC3)c2)cc1N1CCN(C)CC1`, the inhibition worked out at 0.62%.

Take `COc1cc2c(cc1O)[C@@H]1[C@H](O)[C@@H](O)C=C3CCN(C2)[C@H]31`: the inhibition turned out to be 3.79%.

Consider `COc1ccc(CCN(C)CCOc2ccc(NC(=O)c3cccc4c(=O)c5cc(SC)ccc5[nH]c34)cc2)cc1OC`, for which the inhibition is 8.61%.

Consider `CC(=O)c1ccc(NC(=O)C2c3ccccc3C(=O)N(CC(C)C)C2c2cccs2)cc1` (stereo not given), for which the inhibition amounted to 0.9%.

Consider `CCOC(=O)c1ccc(NC(=O)Nc2cccc(-c3ccc(-c4nc5cccc(C)c5[nH]4)s3)c2)cc1`, for which the inhibition was found to be 0.81%.

For the compound `CCc1ccc(C2CCN(CCCCNC(=O)c3ccc(NC(=O)c4ccc(Cl)cc4)cc3)CC2)cc1`, the inhibition came to 0.38%.

As for `CNC(=O)c1cncc(/C=C/c2ccccc2S(N)(=O)=O)c1`, the inhibition turned out to be 4.59%.

`O=C(NC1CCCCC1)N(Cc1cccc(-c2cccc(CNC3CCCC3)c2)c1)C1CCN(Cc2ccccc2)CC1`: the inhibition was found to be 6.23%.

Turning to `Cc1cccc(CCNC(=O)c2cc(Br)cc(N3CCN(c4ccncc4)CC3)c2)c1`, the inhibition came to 2.44%.

As to `CN(CC(=O)Nc1ccc(F)cc1)C(=O)c1ccc(-c2ccc(F)cc2)o1`, the inhibition worked out at 7.16%.

For the compound `COc1ccc(CN2CCCN(Cc3cccc(NC(=O)c4ccc5ccccc5c4)c3)CC2)cc1`, the inhibition worked out at 1.71%.

For the compound `CCCCCCN1CCC(CNCc2cccc([N+](=O)[O-])c2)CC1`, the inhibition is 9.36%.

Regarding `COc1ccc2nc(-c3cc(-c4ccc(NC(=O)C(C)C)cc4)cnc3N)[nH]c2c1`, the inhibition was found to be 40.7%.

As to `CCCCN(CCCC)Cc1cc(Nc2ccnc3cc(Cl)ccc23)ccc1O`, the inhibition worked out at 8.01%.

Turning to `CC(C)c1ccc(NC(=O)c2cccc(CN3CCCN(Cc4cccc(O)c4)CC3)c2)cc1`, the inhibition came out at 12%.

On to `Cc1ccc(C(=O)NC2CCN(CCNC(=O)Nc3cc(C)nc4ccccc34)CC2)cc1`, for which the inhibition is 0.53%.

Turning to `CC(CN1CCN(C)CC1)C(=O)Nc1ccc(-c2csc(-c3nc4ccccc4[nH]3)c2)cc1` (stereo not given), the inhibition amounted to 5.18%.

Turning to `Cn1cncc1-c1ccc2c(-c3ccsc3)cnc(N)c2c1`, the inhibition turned out to be 6.85%.

Consider `Cc1cccc2nc(-c3ccc(-c4ccc(CNCc5ccccc5)cc4)cc3)[nH]c12`, for which the inhibition is 3.32%.

For the compound `O=C(Nc1ccc(-c2nc3ccccc3[nH]2)cc1)c1cccc(S(=O)(=O)N2CCCC2)c1`, the inhibition stood at 2.8%.

With `Cc1cccc(C(=O)Nc2ccnc(N(C)CCCN(C)Cc3cccc(O)c3)c2)c1`, the inhibition was 1.08%.

The values are drawn from ChEMBL document CHEMBL3433997, “St. Jude Leishmania screening dataset” (2016).
